From PubChem BioAssay AID504725 (Broad Institute, 2011)
Entries with a potency or affinity are not part of this list. The source made the active and inactive calls. How the calls were made is not given here.

Molecular target: KSHV LANA C-terminal domain (residues 932-1162) binding to LBS DNA (UniProt O40947)
Test: KSHV LANA DNA-binding disruption – biochemical, fluorescence polarization, cherry-picked samples, dose response (AID 504725)

Question: With `CC(C)CC(=O)Nc1ccc(S(=O)(=O)N2CC3CC(C2)c2cccc(=O)n2C3)cc1` (stereo not drawn) as the molecule, how does the outcome read?
Answer: Its outcome is “inactive”.

Question: Which outcome does the source give for `Cc1cc(=O)oc2cc(OCC(=O)N3CCN(Cc4ccc5c(c4)OCO5)CC3)ccc12` here?
Answer: The outcome was “inactive”.

Question: With `O=c1c2ccccc2nc(/C=C\c2ccccc2[N+](=O)[O-])n1-c1ccccc1O` as the molecule, how does the outcome read?
Answer: Its outcome is “inactive”.

Question: With `CCn1c(O)c(N=Nc2cccc(S(=O)(=O)N3CCOCC3)c2)c(=O)n(CC)c1=S` as the molecule, how does the outcome read?
Answer: The outcome was “inactive”.

Question: `COC(=O)C1=C(c2ccc(OC(F)(F)F)cc2)C[C@@H]2CC[C@H]1N2C(=O)NC1CCCCC1` was tested. Which outcome did it give?
Answer: Its outcome is “inactive”.

Question: Which outcome does the source give for `CN(C)C1C(=O)C(C(N)=O)=C(O)C2(O)C(=O)C3=C(O)c4c(O)cccc4C(C)(O)C3C(O)C12` (stereo not drawn) here?
Answer: The outcome was “inactive”.

Question: For `CC(Cc1ccccc1)NC(=O)NC(C)Cc1ccccc1` (stereo not drawn), which outcome is on record?
Answer: Its outcome is “inactive”.

Question: Which outcome does the source give for `O=c1[nH]c(=O)n(C2CCCCC2)c(O)c1C=Nc1ccc(N2CCOCC2)cc1` here?
Answer: The outcome was “inactive”.

Question: `Cc1cc(OCC(=O)OC(C)(C)C)c2c3c(c(=O)oc2c1)CCC3` was tested. Which outcome did it give?
Answer: The outcome was “inactive”.

Question: How did the outcome turn out when `CCOC(=O)c1c(/N=C/c2c(O)n(-c3cccc(C)c3)c(=O)[nH]c2=O)sc2c1CCCC2` was run?
Answer: The outcome was “inactive”.

Question: For `CCCCc1ccc(C(=O)O)nc1`, which outcome is on record?
Answer: Its outcome is “inactive”.

Question: How did the outcome turn out when `COCCNC(=O)Cn1cc(/C=C2\C(=O)NC(=O)N(c3cccc(C)c3C)C2=O)c2ccccc21` was run?
Answer: Its outcome is “inactive”.

Question: For `CC(OC(=O)c1cn(C)c2ccccc12)C(=O)N1CCCC1` (stereo not drawn), which outcome is on record?
Answer: Its outcome is “inactive”.
